Source: PubChem
Hits are enriched below; roughly 6.2% of the tested compounds scored in any of these assays.
Luc counter: Kinase-Glo luciferase inhibition (counter-screen); Q27757; Kinase-Glo luciferase, ATP luminescence, 8 min; Potency, µM (highest dose often 38.3 µM), without a hit: at the highest dose activity change, negative = inhibition, hits mostly inhibitors; 200,000 compounds, 0.28% hits; AID 1379; note: nearly all actives have a fitted effect of over 60% in size
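Light output from Kinase-Glo luciferase with luciferin and 10 uM ATP in 50 mM imidazole pH 7.2, KCl, MgCl2, Tween 20, BSA; compound pin-delivered, 8-min ambient incubation, then luminescence read.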
RORg inh: blocks mouse ROR gamma transcriptional activity | P51450 | Drosophila S2 Gal4-RORgamma UAS-luciferase reporter, 20 h | Potency, µM (top dose mostly 53.6 µM), inactives show at the highest dose activity change, negative = inhibition, usual class: inhibitors | 310,000 compounds, 5.4% hits; note: nearly all actives have a fitted effect of over 60% in size
Target sequence (P51450 whole entry, looked up, the tested form may be a part): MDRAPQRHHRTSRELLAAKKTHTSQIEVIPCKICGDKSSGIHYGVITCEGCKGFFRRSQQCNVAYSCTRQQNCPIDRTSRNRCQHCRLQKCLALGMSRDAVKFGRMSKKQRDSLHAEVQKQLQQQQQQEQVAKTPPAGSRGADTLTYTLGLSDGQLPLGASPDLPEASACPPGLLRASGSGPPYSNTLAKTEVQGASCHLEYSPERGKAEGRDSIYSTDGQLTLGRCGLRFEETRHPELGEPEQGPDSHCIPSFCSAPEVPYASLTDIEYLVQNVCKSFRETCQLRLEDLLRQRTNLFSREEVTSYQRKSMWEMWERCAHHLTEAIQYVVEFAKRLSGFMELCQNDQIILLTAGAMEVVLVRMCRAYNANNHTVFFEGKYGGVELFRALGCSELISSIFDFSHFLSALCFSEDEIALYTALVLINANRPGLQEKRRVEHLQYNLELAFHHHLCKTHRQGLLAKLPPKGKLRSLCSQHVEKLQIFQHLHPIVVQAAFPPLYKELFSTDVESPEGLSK
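ROR gamma transcriptional activity was tracked as Gal4-UAS luciferase output in stably transfected Drosophila Schneider cells, with compound added 1 hr before 700 uM copper sulfate induction and a 20 hr ambient-temperature incubation.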
VP16 counter: inhibits Gal4-VP16 luciferase reporter, ROR gamma counter-screen; Drosophila S2 Gal4-VP16 UAS-luciferase, luminescence, 20 h; 310,000 compounds, 3.5% hits; AID 2546; Potency, µM (titrated, usually from 53.6 µM), for the others: at the highest dose activity, negative = inhibition, usual class: inhibitors;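 note: Gal4-VP16 expression switched on by copper sulfate through the metallothionein promoter; nearly all actives have a fitted effect of over 50% in size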
* marks the source's active call; other numbers are inactive results; u = inconclusive; x = not tested or not shown; [ ] = remark or other dose. Calls come from the whole dose curve; as a rule, active = well fitted curve in the direction sought with a large enough effect; inconclusive = small, poorly fitted or top-dose-only effect, or another doubt; inactive = no such curve, though single readings can be large; an effect the other way counts as inactive or inconclusive. % is set by controls: 0 for no effect and ±100 for the full control effect; potency is the fitted concentration of half-maximal effect.

SMILES	Luc counter	RORg inh	VP16 counter
COC(=O)c1cccc2c1-c1ccccc1/C2=N/O	-0.5%	14.1µM*	u
O=C(Cc1nc2ccccc2[nH]1)c1cccc([N+](=O)[O-])c1	x	-16.9%	-3.3%
COc1cc(NC(=O)CCc2nnc3ccc(N4CCCCC4)nn23)cc(OC)c1OC	x	3.7%	1.1%
COc1ccc(-c2nc3cnc(N(C)C)nc3n(C3CC3)c2=O)cc1	x	-5.1%	-1.5%
Cc1ccc(OCC(O)CN2CCC(Cc3ccccc3)CC2)c(C)c1 (configuration not stated)	x	-15.2%	-0.5%
CCCCCCCC/C=C\CCCCCCCC(=O)NCCCC(=O)O	0.2%	2.1%	-23.2%
O=C(NN=C1CCN(Cc2ccccc2)CC1)c1ccccc1O	x	10µM*	u
Nc1nonc1-n1nnc(C(=O)N/N=C/c2ccccc2Cl)c1-c1ccc2c(c1)OCO2	x	18.6%	-21.8%
O=C(NCc1ccccn1)Nc1cccc(Cl)c1Cl	x	10.2%	9.8%
O=C(/C=C/c1ccccc1)NC(NC(=S)Nc1cccc(O)c1)C(Cl)(Cl)Cl (configuration not stated)	1.1%	8.3%	u
Cn1c(SCC(=O)NCc2ccccc2)nc2c([nH]c3ccccc32)c1=O	1.9%	-1.8%	4.7%
CCOc1cc(C2C(C(=O)OCC(C)C)=C(C)N=C3SCCC(=O)N32)ccc1OC(C)=O (configuration not stated)	2.5%	28.3%	9.6%
COCCn1c(=S)[nH]c2cc(C(=O)NC(C)C)ccc2c1=O	1.3%	42.3%	-12.8%
Cc1cc(NC(=O)CSc2nc3cc(Cl)ccc3o2)no1	x	12.6µM*	-22.1%
Cc1ccc(S(=O)(=O)NNC(=S)NCCc2ccccc2)cc1	x	11.2µM*	u
CSCC[C@H](N)C(=O)N[C@@H](CCCN=C(N)N)C(=O)N[C@@H](Cc1ccccc1)C(=O)N[C@@H](Cc1ccccc1)C(=O)N[C@H](C(=O)O)C(C)C	x	-0.1%	4.0%
COc1cccc(/C=C2\SC(=S)N(CCCC(=O)N(CCO)c3ccccc3)C2=O)c1	x	7.08µM*	2.51µM*
C=C(C)COc1ccc(-c2ncncc2-c2ccccc2OC)c(O)c1	x	-44.0%	u
Cc1ccc2cccnc2c1NC(=S)NC(=O)c1ccccc1	2.6%	1.26µM*	3.55µM*
Cc1ccc(/C=C/c2nc3ccccc3[nH]2)o1	12.6µM*	11.2µM*	-11.5%
COC(=O)N1CCC[C@@]2(CCN(C(=O)Nc3cccc(C#N)c3)C2)C1	-8.9%	-37.0%	-3.3%
COc1cc(NC(=O)c2ccccn2)cc(OC)c1OC	-0.1%	-5.4%	-10.7%
O=C(c1ccc([N+](=O)[O-])o1)N1CCc2ccccc21	x	-35.5%	15.8%
O=C(NC1CCCC1)C(c1ccncc1)N(C(=O)c1csnn1)C1CCCC1 (configuration not stated)	-5.8%	40.3%	10.1%
O=C(CN1CCN(Cc2ccccc2Cl)CC1)N/N=C/C=C\c1ccccc1[N+](=O)[O-]	-1.2%	-45.4%	0.159µM*
SMILES	Luc counter	RORg inh	VP16 counter
O=C(/C=C/c1ccccc1)NC(NC(=S)Nc1cccc2cccnc12)C(Cl)(Cl)Cl (configuration not stated)	2.0%[39.9 µM]	-6.1%	-7.7%
O=C(CSc1ccccc1C(=O)N1CCCCC1)NCC1CCCCC1	x	2.51µM*	8.6%
COc1ccc(C(=O)N2CCC(C(=O)NCc3ccccn3)CC2)cc1	-5.6%	30.2%	-10.4%
NNC(=O)CNC(=O)C12CC3CC(CC(C3)C1)C2	-1.4%	16.8%	-3.5%
CCc1ccc(-c2cc(C(=O)N/N=C/c3ccccn3)[nH]n2)cc1	0.5%	12.6µM*	u
O=[N+]([O-])c1ccc(O)c2cccnc12	0.0%	u	-22.4%
C=C(C)COc1ccc(-c2[nH]ncc2-c2ccc(Br)cc2)c(O)c1	-0.8%	7.94µM*	10µM*
COc1cc(/C=C/C(=O)OCC(=O)N2CCN(C(=O)c3ccco3)CC2)ccc1O	3.5%	-12.7%	4.0%
Cc1ccc(-c2nc(-c3cccnc3)no2)cc1	-23.8%	u	u
COc1cc(CNc2ccc(CNc3ncn[nH]3)cc2)ccc1OCc1ccccc1	2.9%	u	24.4%
COc1ccc(Cc2nnc(NC(=O)CSc3ccc(Cl)cc3)s2)cc1OC	1.5%	12.6µM*	u
